Screen size: about 200,000 compounds; about 18,000 (9%) were called active. This is one part of a sample in which actives are shown more often than they occur. Unmarked numbers belong to inactive results. Rule as the data show it: active = inhibition above about 50%; inactive = the rest.

The assay in a line: antileishmanial activity against promastigotes – primary screen (AID 1063).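 Also: promastigotes grown with compound for 44 hours at 28 °C.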 As to conditions: Leishmania major promastigotes, resazurin fluorescence viability; at 10 µM; active compounds read high.
On to `COc1cccc(NC(=S)NCc2ccccn2)c1`, for which the inhibition is -4.83%. To `COc1cc(/C=N/NC(=O)c2cc(C)n(-c3ccc(F)cc3)c2C)cc(OC)c1O` belongs 3.76%; to `CC(C)(C)SCCNC(=O)c1cccc([N+](=O)[O-])c1`, 45.2%. To `O=c1c2ccccc2nc(CSc2nnnn2-c2ccccc2)n1-c1ccccc1` belongs -5.4%. To `O=C(NC(Cc1c[nH]c2ccccc12)C(=O)N/N=C/c1ccc(Br)cc1)c1cccs1` (stereo unspecified) belongs 65.6% (active).

For `COc1ccc(NC(=O)COc2ccc(C(=O)OCC(=O)N(C)C3CCS(=O)(=O)C3)cc2OC)cc1` (stereo unspecified), the inhibition is 2.14%. To `CCCC(O)(CCC)C(=O)NN(C(=O)CCl)c1cccc(C)c1` belongs 82.9% (active); to `COc1ccccc1/C=N\Nc1cc(C)nc(-n2nc(C)cc2C)n1`, 98.9% (active); to `COc1ccc(NC(=O)C(Br)C(C)C)cc1` (stereo unspecified), -2.81%. To `Cc1ccccc1NC(=O)CNc1ccccc1N1CCCCC1` belongs 21.9%; to `Cc1ccc(SC(C)C(=O)NCc2ccc(F)cc2)cc1` (stereo unspecified), -1.71%; to `N#Cc1ccc(CSc2nnc3ccccn23)cc1`, -3.72%. Then `CCN1CCN(c2ccc(NC(=O)c3cnccn3)cc2)CC1`, with -5.28%. `Cc1nc(-c2ccccc2)sc1C(=O)/C=C/N(C)C`: the inhibition is -7.03%. For the molecule `Cn1nnnc1-c1cc(Cl)cc(Cl)c1`, the inhibition was 5.35%. Then `COc1cccc(NC(=O)c2nn(C34CC5CC(CC(C5)C3)C4)cc2[N+](=O)[O-])c1`, with 66.2% (active). To `Cc1cccc(N2CCN(c3ccc(NC(=O)/C=C\C(=O)O)cc3)CC2)c1` belongs -2.44%; to `CCOC(=O)CNC(=O)/C(=C\c1ccc(F)cc1)NC(=O)c1ccccc1`, -2.16%; to `COc1ccc(C(C(=O)NC2CCCCC2)N(C(=O)CCl)c2ccccc2Cl)cc1` (stereo unspecified), -1.95%. Then `CC(C)CCNC(=O)c1cccnc1Sc1ccccc1`, with 32.8%; and `Cc1ccc(/C=N/NC(=O)Cn2ccc(C(F)(F)F)n2)o1`, with -8.92%. On to `CSc1ccc(S(=O)(=O)NC2CCCCC2)cc1`, for which the inhibition is -2.31%. To `O=C(Nc1cc(Cl)cc(Cl)c1)C(NCCCO)c1ccccc1` (stereo unspecified) belongs 10.6%; to `CCNC(=S)NNC(=O)C1CCN(Cc2ccccc2)CC1`, -3.47%. Then `O=C(NC1CCCCCC1)c1cccnc1Sc1ccc(Cl)cc1`, with -4.38%; and `O=C(COC(=O)C1CCCCC1)Nc1ccc([N+](=O)[O-])cc1`, with -5.31%; and `O=C(Nc1nnc(C2COc3ccccc3O2)o1)c1ccc(F)cc1` (stereo unspecified), with 84.8% (active). To `COc1ccc(NC(=O)CSc2nc(C)cs2)cc1` belongs 8.18%; to `CC(C(=O)N=Nc1c(O)n(C)c2ccc(Br)cc12)n1cnc2ccccc2c1=O` (stereo unspecified), 7.13%; to `O=C1N(Cc2ccc3c(c2)OCO3)c2ccccc2C1(O)c1c[nH]c2ccccc12` (stereo unspecified), 88.9% (active). With `CC(C)c1ccc(/C=C/C(=O)NNC(=O)c2cccnc2)cc1`, the inhibition is -0.93%.

For `COc1cc(/C=C2/C(=O)ON=C2C)ccc1OCc1cccc(F)c1`, the inhibition was 53.5% (active). As to `Cc1cc2cc3c(cc2nc1SCC(=O)Nc1c(C)cccc1C)CCC3`, the inhibition is 78.9% (active). Then `CCN1CCN(Cc2nc3c(c(=O)n(C)c(=O)n3C)n2CC(=O)c2ccccc2)CC1`, with 1.75%. For `CCOC(=O)Cc1csc(SCC(=O)NC(C)C23CC4CC(CC(C4)C2)C3)n1` (stereo unspecified), the inhibition is 98.6% (active). Then `O=c1cnnc(Nc2ccccc2F)[nH]1`, with -2.35%; and `CCOC(=O)C1(C)NC(c2ccco2)C2C(=O)N(c3ccccc3)C(=O)C21` (stereo unspecified), with -8.75%; and `c1ccc(-c2nccc(-c3ccc(-n4cnc5ccccc54)cc3)n2)nc1`, with 101% (active). Then `O=C(CSc1nncs1)NC1CCCc2ccccc21` (stereo unspecified), with -8.28%; and `C/C(N)=C(/C#N)C(=O)COC(=O)c1cc(-c2ccc(C)cc2)nc2ccccc12`, with 18.1%.

Take `COc1ccc(OC)c(C(=O)c2ccc(C(=O)N3CCN(Cc4csc(C)n4)CC3)cc2)c1`: the inhibition is -0.79%.

As for `Cc1ccc(NC(=S)N(CCN(C)C)Cc2cccs2)cc1C`, the inhibition is 23.8%. Turning to `O=C(Nc1ccncc1)c1ccccc1[N+](=O)[O-]`, the inhibition was 11.9%. With `CNC(=S)N/N=C/c1ccc(N2CCOCC2)s1`, the inhibition was 90.2% (active). For `COc1ccc(CC(=O)NCc2nnc(SCC(=O)Nc3nccs3)n2C)cc1`, the inhibition was -3.12%.

Regarding `Cc1cc(C)n(-c2ccc3nncn3n2)n1`, the inhibition is -5.45%. Then `COCC(C)n1c(SCc2ccc(C(=O)OC)o2)nc2ccccc2c1=O` (stereo unspecified), with 89% (active); and `CCOC(=O)Cc1csc(NC(=O)C(C)(C)C)n1`, with -0.74%. Then `Cc1ccc(Cl)cc1NC(=O)COC(=O)CC(C)(C)C`, with 34.5%; and `C=CCNCCCCOc1ccccc1`, with 34.8%; and `CCCCNCc1ccc(SC)cc1`, with 76.3% (active).

With `O=C(CCl)N(Cc1cccc([N+](=O)[O-])c1)c1cccc(Cl)c1`, the inhibition was 101% (active). To `O=C(c1ccncc1)c1ccc([N+](=O)[O-])cc1` belongs 5.83%. Then `c1ccc2c(c1)OCC(CNc1ncnc3nc[nH]c13)O2` (stereo unspecified), with -3.1%. To `CCC(C)N(C)C1CCN(C(=S)Nc2ccc(OC)cc2)CC1` (stereo unspecified) belongs 34.2%; to `CC(CNC(=O)c1ccc(N)cc1)NC(=O)c1ccc(N)cc1` (stereo unspecified), -1.57%; to `CCC(C)CN1CCC(CO)(Cc2ccccc2Cl)CC1` (stereo unspecified), 82.2% (active).

Consider `O=C(/C=C/c1ccc2c(c1)OCO2)NCc1cn2cc(Cl)ccc2n1`, for which the inhibition was -4.11%. Then `COC(=O)C1NN=C(C(=O)c2ccc(Br)cc2)C1c1cccc(Br)c1` (stereo unspecified), with 24.8%; and `CCC(C(=O)OCCN(CC)CC)c1ccccc1` (stereo unspecified), with -7.09%; and `OCC1(CCOc2ccccc2)CCN(Cc2cn[nH]c2-c2ccccc2)CC1`, with -2.84%. Then `CCOC(=O)N/N=C/c1cn(Cc2ccccc2Cl)c2ccccc12`, with 83.9% (active). To `O=C(N/N=C\c1ccc(Br)cc1)c1ccc(Cn2cccn2)o1` belongs 1.72%. Regarding `O=C(COc1ccc(Cl)cc1)NCc1nnc(SCC(=O)NCC2CCCO2)o1` (stereo unspecified), the inhibition is -8.43%. To `N#CCC(=O)N/N=C/c1ccc(SCC(=O)Nc2ccccc2)o1` belongs -1.51%. Turning to `Cc1cc(NC(=O)CSc2nccn2-c2ccc([N+](=O)[O-])cc2)no1`, the inhibition was -2.13%. As for `C/C(=N\N)c1c(-c2ccccc2)c2cc(Br)ccc2[nH]c1=O`, the inhibition was -1.92%. Turning to `Cn1c(=O)n(C)c(=O)n(CC(=O)N2CCCCC2)c1=O`, the inhibition was -4.15%. Regarding `COc1ccccc1-c1nnc(SCC(=O)Nc2ccccc2)o1`, the inhibition was 2.06%. To `COCCCNC(=S)NCCNc1nc2cc(C)c(C)cc2cc1C#N` belongs 19.8%. To `O=C(CN1C(=O)NC2(CCCCCC2)C1=O)NC1CC1` belongs -1.36%; to `O=C(Cn1c(-c2ccccn2)nc2ccccc21)NCCN1CCOCC1`, -2.96%. To `Cn1nc(-c2ccc(N3CCOCC3)c(NC(=O)c3ccccc3)c2)c2ccccc2c1=O` belongs 77% (active); to `CC/C(O)=C1\C(=O)CC(C)(C)CC1=NCCc1nc2ccccc2[nH]1`, 2.52%; to `Cc1ccc(-c2csc(NC(=O)c3cccs3)n2)cc1`, 3.66%. For `CCN(C(=O)COC(=O)c1cc(S(=O)(=O)N2CCc3ccccc32)ccc1OC)C1CCS(=O)(=O)C1` (stereo unspecified), the inhibition was -4.24%. To `CCN(CCn1cccn1)Cc1cn[nH]c1-c1ccc(OC)cc1F` belongs 2.85%. Then `COc1ccc(-n2nnnc2SCC(=O)NCc2cccs2)cc1`, with -3.26%; and `CCc1cc(CNC(=O)CC2C(=O)NCCN2CC2CCCCC2)on1` (stereo unspecified), with -6.55%. For `Nc1ccc(OCC(O)C[n+]2ccc(CCS(=O)(=O)[O-])cc2)cc1` (stereo unspecified), the inhibition is -3.78%. In the case of `COC(=O)Cn1c2ccc(C)cc2c2nc(C)sc21`, the inhibition is -6.29%.

Regarding `CCc1ccc(NC(=O)c2ccc(Cn3cc([N+](=O)[O-])cn3)cc2)cc1`, the inhibition is -3.55%. Then `COc1ccc(N(C(=O)c2cccnc2)S(=O)(=O)c2ccc3c(c2)n(C)c(=O)n3C)cc1`, with 0.4%; and `CCOc1ccc(C(C)=O)cc1CSc1nnc(-c2ccncc2)n1CCOC`, with 2.51%. To `Cc1cc(C)c(C#N)c(N2CCC(C(N)=O)CC2)n1` belongs -0.97%. Take `CCOC(=O)Cc1ncccc1C(=O)Nc1ccc(OC(F)(F)F)cc1`: the inhibition was -5.35%. Then `O=C(CCCO)N/N=C/c1cc(Br)ccc1O`, with 12.7%; and `CSc1ncccc1C(=O)N1CCCC(CCC(=O)NCc2ccccc2F)C1` (stereo unspecified), with -5.49%. Take `CCCCC(=O)Nc1nc(C)c(-c2csc(Nc3ccc(Cl)cc3)n2)s1`: the inhibition is 27%. To `S=C(NCc1ccco1)Nc1ccc2c(c1)OCCO2` belongs -4.58%. To `CN(C)CC(C)(C)CNC(=O)c1cc(Br)cc(Br)c1O` belongs -1.61%; to `COc1ccc(C(=O)CSc2nnc(-c3ccco3)o2)cc1`, -1.52%; to `COCCNC(=O)c1ccc(N2CCC3(CC2)OCCO3)c([N+](=O)[O-])c1`, 73.7% (active). To `CC(=O)c1cc(C#N)c(SCC(=O)Nc2nccs2)nc1C` belongs 1.83%; to `O=C(O)C1CC=CCC1C(=O)Nc1ccccc1C(=O)N1CCN(c2ccccc2)CC1` (stereo unspecified), -4.97%. With `O=C1CCCC2=C1C(c1ccccc1)n1c(s/c(=C/c3cccc(F)c3)c1=O)=N2` (stereo unspecified), the inhibition is 60.3% (active).
